Only some compounds are listed: those with a hit (about 1.1% of all), similar ones and a draw of the others.
Six1-Eya2 inh – qHTS Assay for Inhibitors of the Six1/Eya2 Interaction; AID 651725, 2012; activity change, % (concentration not given with the values); 360,000 compounds, 0.56% hits; AlphaScreen GST-Six1/His-Eya2 binding, biochemical; stronger effect = lower value; note: % is set by controls: 0 for no effect and ±100 for the full control effect
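Compounds are tested against tagged Six1 and Eya2 proteins bridged by glutathione donor and nickel acceptor beads; after a one-hour incubation at 37 °C without light, AlphaScreen emission is recorded.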
CtBP-E1A inh – qHTS Assay for Inhibitors of the CtBP/E1A Interaction | CtBP / adenovirus E1A interaction (AlphaScreen) | AlphaScreen GST-E1A/His-CtBP binding, 1536-well; stronger effect = lower value | activity change, % (no concentration beside the values) | 340,000 compounds, 0.49% hits | AID 651724, 2012; note: % is set by controls: 0 for no effect and ±100 for the full control effect
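Homogeneous bead-based format: GST-tagged E1A captured on glutathione donor beads, His-tagged CtBP on nickel acceptor beads; compounds precede bead addition by 2 h at 37 °C.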
uPA generation – qHTS for Inhibitors of Cell Surface uPA Generation; Potency, µM (doses to about 38.3 µM), inactives show at the top dose activity change, negative = inhibition, most hits filed as inhibitors; 330,000 compounds, 0.31% hits; cell surface uPA generation assay, qHTS; AID 540303, 2011; active = well fitted inhibition curve with a large enough effect; inconclusive = small, poorly fitted or top-dose-only effect; inactive = no such curve, though single readings can be large or run the other way; tested in mouse RAW 264.7 cells; note: potency is the fitted concentration of half-maximal effect; % is set by controls: 0 for no effect and ±100 for the full control effect; nearly all actives have a fitted effect of over 55% in size
MBNL1 CUG block – qHTS Assay for Inhibitors of MBNL1-poly(CUG) RNA binding; Muscleblind-like protein 1 (Homo sapiens), Q9NR56; TR-FRET MBNL1-His/biotin-(CUG)12 binding, 665/545 ratio; Potency, µM (doses to about 57.5 µM), for inactives: at the highest dose activity change, negative = inhibition, actives largely listed as inhibitors; 280,000 compounds, 0.036% hits; active = well fitted inhibition curve with a large enough effect in the signal ratio, with a control signal flat, not every such curve was filed as active; inconclusive = small, poorly fitted or top-dose-only effect, or effect the other way, or a change in a side signal; inactive = no such curve, though single readings can be large or run the other way; the % refers to the signal ratio; note: potency is the fitted concentration of half-maximal effect; % is set by controls: 0 for no effect and ±100 for the full control effect
Target sequence (Q9NR56 whole entry, looked up): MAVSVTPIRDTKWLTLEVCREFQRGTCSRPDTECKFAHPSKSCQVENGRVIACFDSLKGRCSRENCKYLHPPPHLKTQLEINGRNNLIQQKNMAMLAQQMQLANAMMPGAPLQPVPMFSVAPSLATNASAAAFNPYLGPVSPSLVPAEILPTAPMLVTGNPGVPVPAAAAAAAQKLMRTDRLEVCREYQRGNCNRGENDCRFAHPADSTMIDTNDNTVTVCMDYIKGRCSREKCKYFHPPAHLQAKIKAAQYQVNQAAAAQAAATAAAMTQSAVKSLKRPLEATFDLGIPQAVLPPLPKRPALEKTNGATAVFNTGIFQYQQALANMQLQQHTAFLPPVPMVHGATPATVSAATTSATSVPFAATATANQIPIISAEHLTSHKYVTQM
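TR-FRET readout: Ex 340 nm, 665/545 nm emission ratio, normalized to buffer-only (basal) and MBNL1-(CUG)12 controls. Complex of MBNL1-His with Biotin-(CUG)12, compounds 92 nM–58 uM, incubated 60 min at room temperature.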
Mito fusion yeast – qHTS Assay for Small Molecule Inhibitors of Mitochondrial Division or Activators of Mitochondrial Fusion; S. cerevisiae fusion-defective mutant growth rescue, CellTiterGlo 48 h; 320,000 compounds, 0.23% hits; Potency, µM (highest dose often 46.1 µM), inactives show at the top dose growth rescue (activation), most hits filed as activators; active = well fitted activation curve with a large enough effect; inconclusive = small, poorly fitted or top-dose-only effect; inactive = no such curve, though single readings can be large or run the other way; note: potency is the fitted concentration of half-maximal effect; % of control where 0% means no effect; nearly all actives have a fitted effect of over 45% in size
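Read-out: ATP-based luminescence (CellTiterGlo, 10 min ambient) reporting growth of fusion-defective ts yeast after 48 hours at 37C on glycerol/ethanol YPEG medium in the presence of compound.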
* marks the source's active call; other numbers are inactive results; ? = inconclusive; · = not tested or not shown; [ ] = dose if it differs, or a comment. Cut-off read from the data, not from the text of the source, unless noted: active = activity change below about -65%; inconclusive = mostly about -30% to -63%; inactive = weaker than that.

SMILES	Six1-Eya2 inh	CtBP-E1A inh	uPA generation	MBNL1 CUG block	Mito fusion yeast
C[C@@H]1CN([C@H](C)CO)C(=O)CCCn2nncc2CO[C@H]1CN(C)S(=O)(=O)c1cccc(F)c1	5	2	·	·	·
O=C(N/N=C/c1ccccc1O)C1CC(=O)N(c2ccc(Cl)cc2)C1 (stereo not given)	?	-84*	?	-4%	3%
O=C(COC(=O)c1ccccn1)c1ccc([N+](=O)[O-])cc1	?	?	8%	?	1%
O=C(O)CCC/C=C\C[C@@H]1[C@@H](/C=C/[C@H](O)C2Cc3ccccc3C2)[C@@H](F)C[C@@H]1O	·	·	·	·	0%
Cc1cc(Br)cc(/C=N/NC(=O)c2ccc3c(c2)OCO3)c1O	0	·	?	69%	0%
O=C(Cc1ccc(F)cc1)Oc1ccc(C(=S)N2CCCC2)cc1	-71*	-1	1%	1%	2%
COc1ccc(N2CSC3=C(C#N)C(c4ccc(OC)c(OC)c4)CC(=O)N3C2)c(OC)c1 (stereo not given)	-12	-4	-19%	22%	4%
O=C1CC(c2cccc([N+](=O)[O-])c2)c2c(ccc3ccccc23)N1 (stereo not given)	11	18	-5%	9%	7%
COc1ccc(COc2cc(-c3cccc(OC)c3)nc3ccc(NC(C)=O)cc23)cc1	?	-29	3%	4%	-2%
CC(=O)N1N=C(c2ccc(C)cc2)OC1c1ccc(Br)cc1 (stereo not given)	-3	·	4%	-19%	2%
O=C1/C(=C/c2ccc(C(=O)O)cc2)CCC/C1=C\c1ccc(C(=O)O)cc1	-67*	3	29%	·	0%
C/C(=N\NC(=O)c1ccccc1-n1cccc1)c1ccccn1	-92*	?	·	·	·
O=C(Nc1ccccc1C(F)(F)F)c1cnccn1	0	0	-1%	0%	2%
Cc1csc(NC(=O)c2cc(=O)[nH]c3ccc(S(=O)(=O)N4CCOCC4)cc23)n1	?	-70*	2%	20%	10%
O=C(CCS(=O)(=O)c1ccccc1)Nc1nc(-c2ccccn2)cs1	-11	-80*	?	·	·
Cc1cc(Nc2ncc(Cl)cc2Cl)n(-c2ccccc2C)n1	6	17	-1%	?	22µM*
N#CCCCC#Cc1ccc2c(c1)COc1c3ccccc3nn1-2	-8	-9	10µM*	·	3%
CN1C(=O)/C(=C\c2ccc(N(C)C)cc2)OC1=S	2	8	-4%	23%	2%
CC(=O)NC(c1ccccc1)c1nc(-c2cccc(C#N)c2)cs1 (stereo not given)	1	3	·	·	·
CCOC(=O)C1=C(C)N=c2s/c(=C\c3ccc(OCC(=O)O)cc3)c(=O)n2C1c1ccccc1 (stereo not given)	-29	-2	1%	?	-2%
CC(c1ccccc1)N1CCN(C(=O)CCl)CC1 (stereo not given)	4	·	8.9µM*	-6%	1%
Cc1c(CC(=O)N[C@@H](C)C(=O)O)c(=O)oc2cc3occ(-c4ccccc4)c3cc12	-69*	·	-6%	16%	-6%
O=C1/C(=C/c2cccnc2)CC/C1=C\c1cccnc1	0	1	-1%	-5%	5%
N#Cc1ccc(C23OCCN2CCn2c3c3ccccc3[n+]2[O-])cc1 (stereo not given)	-3	·	2.2µM*	·	·
O=C(Nc1ccccc1)Nn1cnnc1	3	5	4%	?	14%
SMILES	Six1-Eya2 inh	CtBP-E1A inh	uPA generation	MBNL1 CUG block	Mito fusion yeast
CC(C(Sc1ccccc1N)c1ccccc1)[N+](=O)[O-] (stereo not given)	-16	-4	11µM*	-6%	-3%
O=C(Nc1nc2ccccc2n1CCN1CCOCC1)c1cccc([N+](=O)[O-])c1	·	·	·	·	5%
COc1ccccc1C(CCNCc1ccc(N(C)C)cc1)c1ccc(OC(C)C)cc1 (stereo not given)	-84*	·	-9%	-4%	-32%
O=c1[nH]c2sc3c(c2c2nncn12)CCCC3	-79*	-83*	·	-8%	0%
CCSC1=NC(=O)/C(=C2/C=Cc3ccccc3N2CC)S1	-79*	-74*	7%	?	-2%
Cc1ccnc2c1ccc1c(C)ccnc12	-92*	-92*	?	·	10%
COc1cc(SC#N)ccc1N=Cc1c(C)[nH]n(-c2ccc(C)c(C)c2)c1=O	-66*	?	?	·	-2%
CCOC1CCCc2oc(-c3ccsc3)c(-c3cnc(OC)nc3)c21 (stereo not given)	-3	-15	·	·	·
Cc1csc(N/N=C/c2ccccc2F)n1	-12	-9	2%	5%	-17%
COc1cc(C=c2c3ccccc3n3c2cc(-c2ccccc2)[n+]3C)cc(OC)c1OC	?	4	-11%	·	·
CC(=O)N1CCC(C(=O)N2c3ccccc3N=C(c3ccc(C(F)(F)F)cc3)C2C(=O)NC(C)C)CC1 (stereo not given)	1	0	·	·	·
CCN1C(=O)[C@@H]2[C@@H]3CN(S(=O)(=O)c4ccc(C)cc4)[C@@H](c4ccccc4F)[C@@H]3C(=O)C[C@@H]2C1=O	6	6	·	·	·
CC(c1ccccc1)n1c(-c2cccs2)nc2c(c(=O)c3ccccc3n2C)c1=O (stereo not given)	-1	0	1%	-2%	22µM*
Cc1c(F)cccc1NC(=O)CCCCCC1NC(=O)NC1C (stereo not given)	-2	-2	0%	0.28µM*	-5%
O=C(Nc1ccc(F)cc1)c1nc[nH]c1C(=O)Nc1ccccc1[N+](=O)[O-]	-1	4	-1%	-20%	4%
COC(=O)c1cc(=O)n(CCc2ccc(OC)c(OC)c2)c(=Nc2ccc(F)c(Cl)c2)s1	-1	0	6.3µM*	10%	2%
O=Cc1ccc(O)c2ncccc12	-74*	-67*	-13%	24%	18%
CC(C)=CCCC(C)c1cc(C(=O)NCCc2ccc(O)cc2)c(N)s1 (stereo not given)	-13	-9	·	·	·
Cc1cccc(NC(=O)c2cnc3sccn3c2=O)c1	-8	4	10µM*	-3%	-1%
CCCCn1c(C)cc2c(c1=O)[C@H]1O[C@](CCCC)(Cc3c1ccc1ccccc31)O2	·	·	·	4%[11.5 µM]	-5%[9.22 µM]
CCOCCCNc1nc(=S)[nH]c2cc(OC)c(OC)cc12	-83*	-92*	-3%	15%	-2%
COc1cccc(CN(C)C(=O)C2CCCN(C(=O)c3ccc(Cl)cc3)C2)c1 (stereo not given)	-4	2	·	·	·
COC(=O)c1nn(-c2ccc(OC)cc2)c(=O)cc1O	2	5	3%	?	1.6µM*
CCCCOC(=O)c1ccc(NC(=O)CN2C(=O)NC3(CCCCCC3)C2=O)cc1	-3	6	8.9µM*	·	4%
CCOc1cc(/C=N/NC(=O)c2cccnc2)ccc1O	-13	-9	1%	5%	-2%
C[C@H](NC(=O)c1ccco1)C(=O)Nc1nc(-c2ccccn2)cs1	-89*	-89*	-1%	·	·

Compound activity as filed in PubChem.
